The campaign covered roughly 150,000 compounds. About 540 (0.36%) showed an effect of 50% or more. The full list was thinned out, with strong results kept by preference.
What follows are compounds tested on Plasmodium falciparum (assay: Primary screen in NF54 nanoGlo assay, in single point, at 2uM, 72h; a lower Z score goes with more inhibition). Settings: timepoint 72 hour.
Assay type: functional, Erythrocyte

| SMILES | % Inhibition [%] | Z score |
| --- | --- | --- |
| Clc1ccccc1OCCn1nc(C2CC2)nc1C1CC1 | 2 | -0.37 |
| Cc1ccc(CCN2CCC[C@@H]2C(=O)O)cc1 | 3 | -0.5 |
| COCCc1nc(C)c([C@H](C)Nc2ccc3c(c2)CCC(=O)N3)s1 | -15 | 1.74 |
| C[C@H](O)CN1CCN(Cc2cn3ccccc3c2C#N)CC1 | -13 | 2.38 |
| CN(C)c1ncc(CN[C@H]2[C@H](c3ccccc3)C2(C)C)cn1 | 10 | -1.13 |
| CC(NCCn1cccn1)C(=O)N1c2ccccc2CC1C (centres undefined) | 62 | 1.55 |
| Nc1nc(N2CCN(c3ccc(F)c(Cl)c3)CC2)cc([C@H]2C[C@@H](N)C2)n1 | 49 | -3.16 |
| CCN(CCN(C)C)C(=O)c1cccc(-c2ncccc2C)c1 | -6 | 0.81 |
| O=C(CN1C(=O)N[C@]2(CCc3cc(Cl)ccc32)C1=O)c1ccc2c(c1)OCO2 | 0 | -0.01 |
| CCN1C(=O)c2ccccc2N2C(=O)CC[C@@]12C(=O)Nc1cccc(OC)c1 | 92 | -11.06 |
| O=C(c1cccc(C(F)(F)F)c1)N1CCC(n2cnnc2C2CC2)CC1 | 2 | -0.34 |
| Cc1cc(NC(=O)C2CCC(C3CC3)CC2)n2ncnc2n1 (centres undefined) | -7 | 0.83 |
| COc1cccc(S(=O)(=O)N2CCC(OCCOc3ccccc3)CC2)c1 | 53 | -0.06 |
| Oc1cc(C(F)(F)F)c2cc3c(cc2n1)OCO3 | 30 | -3.35 |
| NC(=O)c1ncc(Br)cc1N1CCC[C@H](F)C1 | -6 | 0.95 |
| S=c1cc(-c2ccccc2)n(Cc2ccco2)c2c1CCCC2 | 54 | -6.88 |
| Cc1ccc(C(=O)N2CCCC[C@H]2c2nnc(-c3ccncc3)[nH]2)cn1 | -12 | 2.36 |
| COc1ccc2cc(C(=O)NCc3ccnc(Oc4ccccc4)c3)[nH]c2c1 | -7 | 1.13 |
| COc1ccc(Nc2nnc(-c3ccc(NC(=O)C(=O)NCCCn4ccnc4)cc3)s2)cc1 | 66 | -7.06 |
| O=C(Nc1cccc(CNc2ncccn2)c1)c1ccco1 | -4 | 0.39 |
| CCc1ccccc1Nc1c2c(nc3ccccc13)CCCC2 | 9 | -1.19 |
| CC(=O)N1CCN(C(=O)NCc2cc(F)ccc2C)C[C@@H](O)C1 | -9 | 0.8 |
| Cc1ccc2c(c1)CCCN2C(=O)c1ccoc1 | 4 | -0.72 |
| O=C(CNC(=O)OCc1ccccc1)Nc1ccc(F)cc1 | 37 | 2.05 |
| c1ccc(-c2nc(CN3CCc4ccccc4C3)cs2)cc1 | -1 | 0.12 |
| CC(C)Nc1nc2nonc2n2cnnc12 | 77 | -8.71 |

| SMILES | % Inhibition [%] | Z score |
| --- | --- | --- |
| COCCCn1c(NS(=O)(=O)c2ccccc2)c(S(=O)(=O)c2ccc(C)cc2)c2nc3ccccc3nc21 | 43 | -9.12 |
| Cc1cc(O)nc([C@H](C)N(C)CC2CCOCC2)n1 | -12 | 1.59 |
| O=C(C[n+]1ccccc1-c1nc(-c2ccc(Cl)cc2)cs1)c1ccccc1 | -7 | 1 |
| CCN(C(=O)COc1cccc(C)c1)[C@H](c1ccc(C)cc1)c1c[nH]c2ccccc12 | 6 | -0.77 |
| C[C@H](NCc1ccccc1CN1CCOCC1)C(=O)Nc1cccc2ccccc12 | -7 | 1.29 |
| C1=Cn2nc(/C=C/c3c[nH]c4ccccc34)nc2-c2ccccc2O1 | -30 | 3.55 |
| Cc1cc(N)n(-c2ccc(-c3noc(-c4cc(C(C)C)on4)n3)cc2)n1 | 15 | -3.24 |
| Cc1ccc(S(=O)(=O)Nc2c(S(=O)(=O)c3ccc(C)cc3)c3nc4ccccc4nc3n2C[C@H]2CCCO2)cc1 | 48 | -4.28 |
| CCN(CCn1cccn1)Cc1cncn1C1CC1 | -7 | 1.49 |
| COc1ccc(-c2nc(C)cc(C)c2CNC(=O)c2ccco2)cc1 | -2 | 0.33 |
| CCN1CCN([C@H]2CCN(c3ccnc4c(F)cc(Cl)cc34)C2)CC1 | 11 | -1.82 |
| Cc1nn2c(-c3ccc(-c4ccccc4)cc3)ccnc2c1Cl | -12 | 1.64 |
| COc1ccc(-c2nc3c(cnn3C3CCN(C)CC3)[nH]2)cn1 | -7 | 0.9 |
| CCc1nnc(CNC(=O)C(=O)c2ccco2)o1 | -5 | 0.65 |
| Cc1csc(S(=O)(=O)N2CC[C@H](n3cccn3)C2)c1 | 82 | 1.47 |
| CCOC(=O)c1ncc(Cl)c(C#N)c1Cl | 50 | 0.88 |
| CCC1=Nc2ccccc2N=C(NC(=O)C(C)C)[C@H]1c1ccc(F)cc1 | 64 | -2.85 |
| CCn1cnc2c(N3CCC[C@H](CC(C)(C)C(N)=O)C3)ncnc21 | 8 | -1.51 |
| CN1CCC[C@@H]1CCNC(=O)c1ccc2nc(-c3ccc(F)cc3)cn2c1 | 8 | -1.12 |
| COc1ccccc1C(=O)C(=O)NC1CC(C)(C)NC(C)(C)C1 | -6 | 0.73 |
| Cc1nonc1CN1CC[C@@]2(CCCN(C3CCCCC3)C2=O)C1 | -1 | 0.17 |
| O=C(Cn1cnnn1)NCc1ccc2c(c1)CCC2 | -44 | 5.16 |
| Cc1c2c(=O)n(-c3nc4ccccc4s3)n(CC(=O)Nc3ccc(F)cc3)c2cc(=O)n1CCCN1CCOCC1 | -30 | 3.47 |
| CC(C)(C)c1nc(CNc2ccc(S(=O)(=O)CCO)cc2)no1 | 52 | 1.4 |
| O=c1[nH]nc(-c2ccc(Cl)cc2)c2cn(-c3ccc(Cl)cc3)nc12 | -14 | 1.65 |
| CC1CC(C(=O)N2CCN(C(=O)Cc3c[nH]c4ccccc34)CC2)C1 (centres undefined) | -3 | 0.48 |
